In the library only some 2% were active in any assay of this set; here they are far more common.
FAS-TE inh: FAS thioesterase (human) inhibition. P49327. inhibition, % at 15 µM. 0.67% of 360,000 active. AID 602261. recombinant FAS-TE, OMFH fluorogenic substrate, fluorescence endpoint;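 active = compounds whose normalised, plate-corrected inhibition of enzyme fluorescence in the single-dose primary screen is 50% or more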;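 also: 0% = DMSO with enzyme and 100% = substrate without enzyme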
GC-B act: GC-B (human) receptor activation | P20594 | AID 1920062 | activation, % at 10 µM | HEK293-GC-B cells, CNP EC30, cGMP TR-FRET; 0% at EC30 CNP, 100% saturating CNP | 0.11% of 370,000 active;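 active = activation at 10 µM reaching about 35% in either raw or pattern-adjusted values, limit read from the data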
ADAM10 inh: inhibits human ADAM10 | O14672 | recombinant ADAM10, EDANS/DABCYL FRET peptide cleavage, 3 h | inhibition, % at 7 µM | 0.62% of 370,000 active;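 active = inhibition above a per-campaign cutoff equal to the mean of compounds falling between control-based bounds plus 3 SD, cut at about 20% in these data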;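 also: 0% = DMSO wells while the 100% control is not disclosed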
NPR1 activator: GC-A (human) enzyme activation. HEK293 GC-A cells, cGMP TR-FRET, EC30 ANP; 0% at EC30 ANP, 100% saturating ANP. activation, % at 10 µM. 0.14% of 370,000 active. AID 1671463; in the data active = activation above about 40%
ADAM17 inh: inhibitors of human ADAM17; recombinant ADAM17, EDANS/DABCYL FRET peptide cleavage; inhibition, % at 6.95 µM; 0.83% of 370,000 active; AID 720648;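 active = inhibition above the mean of compounds lying between control limits plus 3 SD, set per campaign, cut at about 8.5% in these data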;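 also: 0% = DMSO-only wells as the low control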
ADAM10 ctr: ADAM10 inhibition, counter-screen for ADAM17 exosite hits. shares compounds with ADAM17 inh. recombinant ADAM10, EDANS/DABCYL FRET peptide cleavage, 3 h. inhibition, % at 6.95 µM. 47% of 2,900 active. AID 743256;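 active = mean inhibition over the triplicate runs exceeds the activity threshold set in the earlier primary screen, cut at about 20% in these data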;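 also: 0% = DMSO wells and 100% = marimastat wells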
ADAM17 confirm: human ADAM17 inhibition, confirmation | AID 743257 | inhibition, % at 6.95 µM | shares compounds with ADAM17 inh | 65% of 2,900 active | recombinant ADAM17, EDANS/DABCYL QFRET peptide cleavage;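 active = mean inhibition across replicates above the hit cutoff set in the primary screen, cut at about 8.5% in these data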;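 also: 0% = DMSO wells and 100% = marimastat wells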
* = called active by the depositor; . = no result shown.

SMILES | FAS-TE inh | GC-B act | ADAM10 inh | NPR1 activator | ADAM17 inh | ADAM10 ctr | ADAM17 confirm
CCN(CC)C(=O)c1nc[nH]c1C(=O)N(CC)CC | -11 | -3 | 9 | -1 | 9.2* | 6 | 4
CC(C)C[C@@H]1COc2cccc(NCCO)c2S(=O)(=O)N1 | . | 5 | -7 | 3 | -6 | . | .
CC(=O)NC(c1ccc(F)c(F)c1)c1nc(-c2cccc(F)c2)cs1 (centres undefined) | 22 | -7 | 6 | -1 | -1 | . | .
O=C1CCN(S(=O)(=O)c2ccccc2)CCN1CCOCc1cccc(F)c1 | -7 | 2 | 11 | -2 | 10* | -3 | 3
CC(C)Nc1nc(Cl)nc(NNC(=O)C(C)Oc2ccccc2)n1 (centres undefined) | -7 | 3 | 5 | -1 | 9.0* | -2 | -2
COc1ccc2c(c1)[C@@]1(OCCC=C[C@H]1C)C(=O)N2CC1CC1 | . | 0 | 1 | -2 | -1 | . | .
CC(c1cccs1)N(Cc1ccco1)C(=O)Nc1ccc(Cl)c(Cl)c1 (centres undefined) | 38 | -2 | 10 | -2 | 8.6* | -1 | 6
O=C(c1ccc(C(F)(F)F)cc1)N1CCC(=O)N(C(COCc2ccc(C(F)(F)F)cc2)Cc2ccccc2)CC1 (centres undefined) | 34 | -2 | 18 | -3 | 8.9* | 38* | 17*
O=S1(=O)CCOC[C@H](Cc2ccccc2)N1Cc1cccc(C(F)(F)F)c1 | 34 | -6 | 0 | -3 | 11* | 10 | 5
COc1cccc(NC(=O)CC2S/C(=N\S(=O)(=O)c3ccccc3)N(c3ccccc3)C2=O)c1 (centres undefined) | 18 | -6 | 16 | 0 | 10* | 15 | 9.8*
Cc1ccc(OCCC(=O)OCC(=O)Nc2ccc(C)c(S(=O)(=O)N3CCOCC3)c2)cc1 | 7 | -2 | 0 | 2 | 9.1* | 10 | 7
COC(=O)c1ccc2[nH]c(C3(O)CCCCC3)c(C)c2c1 | 7 | 0 | 2 | -1 | 11* | -16 | 3
COc1ccc(N/N=C(\C#N)C(N)=O)cc1 | -5 | 2 | 0 | 0 | 1 | . | .
CCC(C)NS(=O)(=O)c1ccc(S(=O)(=O)N(CCc2ccc(OC)c(OC)c2)Cc2cccs2)cc1 (centres undefined) | 33 | -2 | 17 | 2 | 8.9* | 38* | 16*
CCNC(=O)CSc1nc(-c2ccc(F)cc2)cs1 | 1 | -5 | -2 | 9 | -4 | . | .
O=C(c1ccccc1)N1N=C(c2ccccc2)CC1c1ccccc1O (centres undefined) | 19 | -14 | 15 | -17 | 11* | 15 | 10*
O=C1NC(Cc2ccccc2)c2nc3ccc(F)cc3c(=O)n2-c2cc(Cl)ccc21 (centres undefined) | . | 7 | 6 | -4 | 13* | -6 | 1
C=CC[C@@H](CC(=O)N(CCO)Cc1ccccc1)C(=O)N[C@@H](C)COC(=O)[C@@H](CC=C)Cc1ccc(F)cc1 | 4 | -6 | 13 | -6 | 2 | . | .
CCN=C1NC(c2ccc(F)cc2)C(C(=O)OC)=C(C)N1Cc1ccccc1C(F)(F)F (centres undefined) | . | -18 | -13 | -20 | -4 | . | .
CCN(C(=O)COC(=O)c1ccc(Sc2ncn[nH]2)c([N+](=O)[O-])c1)c1ccccc1C | . | 5 | 6 | -4 | 2 | . | .
COc1cccc2cc(/C(=N/O)c3ccc(Br)cc3)oc12 | -16 | -9 | 13 | -4 | 12* | 16 | 11*
COc1ccc(NC(=O)c2cccc(N3C(=O)C4C5CCC(C5)C4C3=O)c2)cc1 (centres undefined) | -4 | 4 | 2 | 0 | 11* | 12 | 8
S=C(NCc1ccc(Cl)cc1)Nc1ccncc1 | -3 | -6 | 7 | -1 | 8.9* | 8 | 13*
Cc1onc(-c2ccccc2)c1C(=O)NC(=S)NNC(=O)c1ccncc1 | -11 | 3 | -12 | -2 | -3 | . | .
C[C@H](CO)N1C[C@H](C)[C@@H](CN(C)S(=O)(=O)c2ccccc2)Oc2c(NC(=O)Nc3ccc(C(F)(F)F)cc3)cccc2C1=O | 49 | -4 | 19 | 1 | 8 | . | .
SMILES | FAS-TE inh | GC-B act | ADAM10 inh | NPR1 activator | ADAM17 inh | ADAM10 ctr | ADAM17 confirm
COC(=O)[C@@H]1C[C@@]2(O)[C@H](O)[C@H](O)[C@H](O)C[C@H]2N1Cc1ccc(C(F)(F)F)cc1 | -11 | 5 | 1 | 2 | 10* | 7 | 6
Cc1ccc(S(=O)(=O)Nc2nc(C)c(NC(=O)OCCCl)s2)cc1 | -4 | 0 | 0 | 3 | 8.9* | 3 | 6
Cc1ccccc1Cn1cc(COC(=O)N2CCOCC2)nn1 | . | 12 | -5 | 2 | -8 | . | .
COc1cc(OC)cc(N(C(=O)C2COc3ccccc3O2)C(C(=O)NC2CCCCC2)c2ccc(O)cc2)c1 (centres undefined) | 12 | -13 | 15 | -20 | 11* | 15 | 10*
O=C(O)CNC(=O)C1(NC(=O)OCc2ccccc2)CCCC1 | -8 | 0 | 6 | 3 | 8.7* | 1 | 3
CC(CC(=O)OCC(=O)NCc1ccc(Cl)cc1)c1ccccc1 (centres undefined) | 10 | 0 | 0 | -1 | 11* | 14 | 10*
O=S1(=O)c2ccc(N3CCSCC3)cc2Oc2ccccc2CN1Cc1cn(Cc2cccc(F)c2)nn1 | . | 4 | 3 | 2 | 0 | . | .
CC(C)(C)NS(=O)(=O)c1ccc(CCC(=O)Nc2cc(Cl)ccc2Oc2ccccc2)cc1 | 26 | -4 | 19 | -6 | 9.7* | 33* | 19*
Cc1ccc2c(c1)[C@H]1[C@H](CO2)[C@H](c2ccccc2)[C@]2(C)C(=O)N(Cc3ccc(Cl)cc3)CC(=O)N12 | 30 | -5 | 15 | -4 | 12* | 10 | 12*
Cc1[nH]c2ccccc2c1/C=N\NC(=O)CNc1ccc2c(c1)OCO2 | -5 | 1 | 7 | -4 | 13* | -2 | 7

High-throughput results: PubChem, several laboratories
